High-throughput results deposited in PubChem BioAssay by National Center for Advancing Translational Sciences (NCATS).
An excerpt weighted towards active compounds, which were near 3.1% of everything screened.
Nrf2 block = inhibitors of Nrf2 signaling. A549 ARE-Fluc reporter, luciferase luminescence, 18-24 h. Potency, µM (titrated, usually from 46 µM), hits mostly inhibitors. hit rate 2.1% among 360,000. AID 504444; also: nearly all actives have a fitted effect of over 60% in size
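Cells were seeded and rested 2 h, then exposed to compounds for 18-24 h. CellTiter-Fluor was read first as a viability measure. BugLite was added 15 min before the final luminescent read of ARE-luciferase activity in A549 cells.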
rTrxR1 inhibitor = blocks rat thioredoxin reductase 1 | hit rate 1% among 390,000 | O89049 | Potency, µM (top dose mostly 114 µM), actives largely listed as inhibitors | recombinant rTrxR1, NADPH fluorescence consumption, selenite substrate; also: nearly all actives have a fitted effect of over 65% in size
Target sequence (O89049 whole entry, looked up): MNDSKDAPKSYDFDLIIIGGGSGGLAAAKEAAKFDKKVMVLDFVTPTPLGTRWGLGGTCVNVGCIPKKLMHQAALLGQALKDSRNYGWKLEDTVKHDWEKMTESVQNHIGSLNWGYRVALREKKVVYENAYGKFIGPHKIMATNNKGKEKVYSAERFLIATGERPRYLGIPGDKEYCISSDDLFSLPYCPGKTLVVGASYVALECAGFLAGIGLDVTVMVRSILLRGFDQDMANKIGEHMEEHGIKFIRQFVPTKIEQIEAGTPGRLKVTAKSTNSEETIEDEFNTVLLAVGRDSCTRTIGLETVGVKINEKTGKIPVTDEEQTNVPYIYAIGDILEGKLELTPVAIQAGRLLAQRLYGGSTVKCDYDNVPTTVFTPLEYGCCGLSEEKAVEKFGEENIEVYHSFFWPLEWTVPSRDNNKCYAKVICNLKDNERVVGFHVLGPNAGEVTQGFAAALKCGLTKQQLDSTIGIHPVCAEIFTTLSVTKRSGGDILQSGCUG
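Rat TrxR1 (90 nM in the dispensed reagent) was pre-reduced with 400 uM NADPH for 5 min at room temperature, then incubated with compound for 15 min. After 400 uM selenite was added, NADPH fluorescence (Ex 340/Em 450 nm) was followed for 8 min.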
TrxR1 substrate = is turned over as a substrate by rat TrxR1; O89049; purified TrxR1 substrate turnover, NADPH consumption readout; Potency, µM (top dose mostly 114 µM); hit rate 0.01% among 390,000; AID 588456; also: nearly all actives have a fitted effect of over 50% in size
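Rat TrxR1, dispensed at 90 nM, was prereduced with 400 uM NADPH (final) for 5 min at ~22 deg C, then incubated with compound 15 min before 400 uM selenite. A first-read NADPH fluorescence drop versus no-compound background flagged substrates.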
mIDH1 inhibitor = human IDH1 R132H inhibition; IDH1-R132H enzyme, NADPH consumption, diaphorase/resazurin fluorescence; Potency, µM (series often up to 76.6 µM), hits mostly inhibitors; hit rate 0.093% among 390,000; AID 602179; O75874; also: nearly all actives have a fitted effect of over 65% in size
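IDH1-R132H (0.5 ug/mL dispensed) in pH 7.5 Tris buffer was preincubated 30 min with compound, then given a substrate mix of 0.016 mM NADPH and 2 mM alpha-KG for 80 min at room temperature; remaining NADPH was read by diaphorase/resazurin fluorescence.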
Mito fusion act = blocks mitochondrial division or promotes mitochondrial fusion. S. cerevisiae fusion-defective mutant growth rescue, CellTiterGlo 48 h. Potency, µM (top dose mostly 46.1 µM), most hits filed as activators. hit rate 0.23% among 320,000; also: nearly all actives have a fitted effect of over 45% in size
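Growth-rescue viability read-out: after 48 h at the non-permissive 37C in glycerol/ethanol YPEG, yeast mitochondrial fusion mutants are measured by CellTiterGlo luminescence; compounds (23 nl pinned per well) restoring growth score as division inhibitors or fusion activators.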
A549 viability = A549 cytotoxicity, counter-screen for Nrf2 inhibitors; Potency, µM (highest dose often 46 µM), hits mostly inhibitors; A549 ARE-Fluc cells, CellTiter-Fluor viability, 18-24 h; hit rate 0.16% among 390,000; AID 504648
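A549 ARE_Fluc cells in 5% FBS OPTI-MEM were exposed to compounds in concentration-response for 18-24 h at 37 deg C. Viability was read by CellTiter-Fluor fluorescence (Ex 405/Em 525) after 30 min, before the luciferase read.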
Hits are given with their value; 0 = inactive; ? = inconclusive; - = no result given; ! = repeats disagree; [ ] = another dose, or the depositor's remark. Calls follow the shape of the dose curve; as a rule, active = well fitted curve in the direction sought with a large enough effect; inconclusive = small, poorly fitted or top-dose-only effect, or another doubt; inactive = no such curve, though single readings can be large; an effect the other way counts as inactive or inconclusive.

SMILES	Nrf2 block	rTrxR1 inhibitor	TrxR1 substrate	mIDH1 inhibitor	Mito fusion act	A549 viability
Cc1cccc(NC(=O)CSc2nnc3scc(-c4ccccc4)n23)c1	0	0	0	-	-	0
COC(=O)C1=C(C)OC(N)=C(C#N)C1c1ccco1 (stereo not drawn)	0	0	0	0	0	0
COc1ccc(CCC(=O)Nc2cccc(S(=O)(=O)N3CCCCCC3)c2)cc1	21µM	0	0	0	0	0
O=C1C(Cl)=C(Nc2ccccc2O)C(=O)N1c1ccccc1	0	44.7µM	0	0	0	0
Cc1cccc(NS(=O)(=O)c2ccc3c(c2)[C@H]2C=CC[C@H]2[C@@H](c2ccc(F)cc2)N3)c1	18µM	0	0	0	-	0
COc1ccc(-c2n(CC(=O)OC3CC(C)CCC3C(C)C)c3ccccc3[n+]2C)cc1 (stereo not drawn)	21µM	0	0	0	0	?
O=C(Nc1nnc(CSCc2ccc(F)cc2)s1)c1cccc([N+](=O)[O-])c1	18µM	0	0	0	0	?
CCCN(CC(=O)Nc1ccccc1OC)C(=O)c1ccc2[nH]c3c(c2c1)CC(C)CC3 (stereo not drawn)	23µM	0	0	0	0	?
O=C1CCc2cc(S(=O)(=O)Nc3ccc(Cl)c(Cl)c3)c(F)cc2N1	0	-	-	-	-	0
Cc1onc(-c2ccccc2Cl)c1C(=O)NCc1ccccc1F	0	0	0	0	0	0
CC1=CC(C)(C)Nc2ccc(OC(=O)C(C)N3C(=O)c4ccccc4C3=O)cc21 (stereo not drawn)	25.9µM	0	0	0	0	0
CC(=O)N1CCCc2cc(S(=O)(=O)N3CCCC(C(=O)N4CCN(c5cc(C)ccc5C)CC4)C3)ccc21 (stereo not drawn)	7.31µM	0	0	0	0	0
O=C(CCc1ccccc1)NC1CC(=O)N(c2cccc(F)c2)C1 (stereo not drawn)	-	0	0	0	-	0
CCN(C[C@H]1N[C@@](Cc2ccccc2)(C(=O)OC)[C@H]2C(=O)N(Cc3ccccc3)C(=O)[C@@H]12)C(=O)C1CCCCC1	15µM	0	0	0	-	?
COc1ccc(C(=O)CCN2CCc3cc(OC)c(OC)cc3C2)cc1	0	0.89µM	0	0	0	0
CC(=O)Nc1ccc(-c2nc3ccc(NC(C)=O)cc3o2)cc1	?	50µM	0	0	0	0
CC(C)(C)c1ccc(C(=O)Nc2cccc(C(=O)N3CCOCC3)c2)cc1	8.2µM	0	0	0	0	?
CC(C)Cn1cc(NC(=O)Nc2cccc(C(F)(F)F)c2)c2ccccc2c1=O	23µM	?	0	0	-	0
N#C/C(=C/c1ccc(N2CCOCC2)o1)c1nc2ccccc2[nH]1	-	0	0	0	0	?
Cc1cc2c(n1-c1ccc(C(=O)NCC(C)c3ccccc3)cc1)CCCC2 (stereo not drawn)	0	?	0	0	-	0
CCOC(=O)c1c(C)[nH]c(C(=O)OCC(=O)Nc2cc(Cl)ccc2OC)c1C	0	0	0	0	0	0
CCOC(=O)c1[nH]c(C)c(C(=O)OCC(=O)NC(=O)NC(C)(C)C)c1C	0	0	0	0	0	-
Cc1cc(F)ccc1S(=O)(=O)N(C(=O)c1ccncc1)c1ccc(OC(=O)c2ccncc2)cc1	0	0	0	0	0	0
Cc1ccc(S(=O)(=O)/N=C2\C=C(NS(=O)(=O)c3ccccc3)C(=O)c3ccccc32)cc1	0	?	0	0	-	0
Cc1ccc(CNC(=O)Cn2ccn(-c3ccc(F)cc3)c(=O)c2=O)cc1	0	0	0[11.4 µM]	0	-	0
SMILES	Nrf2 block	rTrxR1 inhibitor	TrxR1 substrate	mIDH1 inhibitor	Mito fusion act	A549 viability
O=C1CCN(S(=O)(=O)c2ccccc2)C2CCCCC12 (stereo not drawn)	0	0	0	0	0	0
COc1cc(C2C=C(C34CC5CC(CC(C5)C3)C4)NC(=S)N2)cc(OC)c1OC (stereo not drawn)	23µM	0[11.4 µM]	0[11.4 µM]	0	0	0
CCc1ccc(NC(=O)CSc2nnc(-c3ccccc3)n2C)cc1	-	0	0	-	-	-
Cc1ccc(O)c(NC2=C(Cl)C(=O)N(Cc3ccccc3)C2=O)c1	0	10µM	0	0	0	0
COc1ccc(C)cc1NC(=O)C(OC(=O)CNC(=O)c1ccccc1)c1ccccc1 (stereo not drawn)	0	-	-	-	-	0
COc1cc2nc(N3CCCN(C)CC3)nc(NC3CCN(C)C3)c2cc1OC (stereo not drawn)	-	0	0	-	-	-
CC1=C(C(=O)OC2CCCCCCC2)C(c2cccc(O)c2)NC(=O)N1 (stereo not drawn)	26µM	0	0	0	0	0
O=C(CCCN1C(=O)/C(=C\c2cccs2)SC1=S)Nc1ccc(O)cc1C(=O)O	?	0	0	0	0	0
CCOC(=O)C1CCCN(C(=O)c2ccc(-c3ccc([N+](=O)[O-])cc3)o2)C1 (stereo not drawn)	0	10µM	0	0	0	0
O=C(COc1ccccc1C(=O)Nc1ccccc1)Nc1cccc([N+](=O)[O-])c1	-	0	0	-	-	-
CC(=O)C1=C(C)OC(N)=C(C#N)C1c1ccco1 (stereo not drawn)	0	11µM	0	0	0	0
CC(c1ccc(Cl)cc1)n1c(-c2ccc3ccccc3n2)n[nH]c1=S (stereo not drawn)	18µM	?	0	?	0	?
Cc1nc(SCC(=O)Nc2ccc(S(=O)(=O)N3CCOCC3)cc2)c2c(C)c(C)sc2n1	12µM	0	0	0	-	?
CN(C)S(=O)(=O)c1ccc2c(c1)nc(CCC(=O)NCc1ccc(Cl)cc1)n2C	23µM	0	0	0	0	0
CCCc1cc(N2CCN(c3ccccc3F)CC2)n2cnnc2n1	16µM	0	0	0	-	0
O=c1c(O)c(-c2ccc(O)cc2)oc2cc(O)cc(O)c12	0	0	0	0	-	0
Cc1ccc(NC(=O)CN(C)C(=O)Cn2ncc(Cl)c(Cl)c2=O)cc1	0	71µM	0	0	0	0
O=S1(=O)N=C(Oc2ccc(Cl)cc2)c2ccccc21	0	-	-	-	-	0
O=C(c1cccc(S(=O)(=O)N2CCCC2)c1)c1cccc(S(=O)(=O)N2CCCC2)c1	8.2µM	0	0	0	0	0
CCC(C)C(N)C1=NC(C(=O)N[C@@H](CC(C)C)C(=O)N[C@H](CCC(=O)[O-])C(=O)N[C@H](C(=O)N[C@H]2CCCCNC(=O)[C@H](CC(N)=O)NC(=O)[C@@H](CC(=O)[O-])NC(=O)[C@H](Cc3cnc[nH]3)NC(=O)[C@@H](Cc3ccccc3)NC(=O)[C@H]([C@@H](C)CC)NC(=O)[C@@H](CCCN)NC2=O)[C@@H](C)CC)CS1.[Zn+2] (stereo partly drawn)	?	0	0	32µM	-	0
CCNC(=S)Nc1ccc(Cl)c([N+](=O)[O-])c1	18µM	0	0	0	0	?
COC(=O)c1c(C)oc2ccc(N(C(=O)c3ccncc3)S(=O)(=O)c3ccc4ccccc4c3)cc12	23µM	0	0	0	?	0
CC1(C)CC(=O)C(C(C2=C(O)CC(C)(C)CC2=O)c2cccs2)C(=O)C1 (stereo not drawn)	?	6.3µM	0	0	0	0
COc1ccc(Nc2sc(C(=O)c3ccc(Cl)cc3)c(N)c2C(=O)Nc2ccccc2OC)cc1	?	0	0	0	0	0
